Source: PubChem BioAssay (several laboratories)
This is a sample that favours compounds with a hit; in the whole collection about 4.1% have one here.
SUMO Mot1 rescue: blocks SUMOylation pathway, rescuing yeast Mot1-301 growth; 1% of 320,000 active; S. cerevisiae Mot1-301 growth rescue, ATP luminescence, 38.5C; percent above DMSO median, 100 means doubled; growth rescue, % at 18.8 µM;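 active = every valid replicate shows activation above 250% relative to neutral control wells; inactive = the rest, any valid replicate at or below 250%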
CHT PAM: allosterically activates the human high affinity choline transporter; AID 488977; CHT-expressing cells, membrane potential dye, choline EC20; hits give high values; LV-AA mutant CHT in HEK293 cells; B-score at 10 µM; 0.49% of 310,000 active;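 active = initial fluorescence not abnormally high and integrated response B-score, plate-corrected, over 3 SD above library mean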
Target sequence (Q9GZV3 whole entry, looked up): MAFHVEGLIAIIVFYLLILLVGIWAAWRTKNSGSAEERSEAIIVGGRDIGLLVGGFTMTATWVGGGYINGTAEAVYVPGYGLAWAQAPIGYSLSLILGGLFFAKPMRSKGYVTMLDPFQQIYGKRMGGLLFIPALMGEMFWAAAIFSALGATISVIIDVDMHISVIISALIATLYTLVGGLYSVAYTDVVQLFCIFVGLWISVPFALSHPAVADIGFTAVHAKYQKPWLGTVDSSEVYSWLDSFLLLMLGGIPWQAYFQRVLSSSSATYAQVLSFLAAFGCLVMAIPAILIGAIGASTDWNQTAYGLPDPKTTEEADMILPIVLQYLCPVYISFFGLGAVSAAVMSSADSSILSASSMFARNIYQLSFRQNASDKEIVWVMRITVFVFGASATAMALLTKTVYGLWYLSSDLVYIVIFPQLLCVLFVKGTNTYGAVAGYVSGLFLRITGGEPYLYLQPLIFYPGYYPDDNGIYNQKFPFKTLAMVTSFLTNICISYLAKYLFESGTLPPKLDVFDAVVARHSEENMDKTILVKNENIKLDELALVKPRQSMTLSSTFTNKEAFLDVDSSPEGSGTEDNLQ
MEKK2 mut-MEK5: signal of MEK5 binding to mutant human MEKK2 PB1 domain | bead flow cytometry, Alexa488-MEK5 binding to MEKK2 mutant | percent response, % at 10 µM | 0.35% of 290,000 active | AID 1530; in the data active = percent response above about 24%, passing the limit was not always enough
MEKK2wt PB1 HTS: raises or lowers MEK5 binding to wildtype human MEKK2 PB1 domain | 1.1% of 290,000 active | binding response (% of control), % at 10 µM | bead flow cytometry, Alexa488-MEK5 binding to MEKK2 WT; actives lie on both sides | Q9Y2U5 | AID 1531; in the data active = binding response below about 67% or above about 130%
CHT block: human CHT choline transport inhibition | CHT-expressing cells, membrane potential dye, choline response; hits give low values | 0.86% of 310,000 active | B-score at 10 µM | Q9GZV3;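 active = B-score over 3 SD under the library average, and starting fluorescence ratio not unusually high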;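 note: choline stimulus applied at its EC90 after an EC20 pre-addition; B-score computed on integrated fluorescence ratio after choline addition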
MEKK3 PB1 HTS: raises or lowers MEK5 binding to the human MEKK3 PB1 domain; 1.4% of 290,000 active; AID 1529; binding response (% of control), % at 10 µM; bead-based flow cytometry, Alexa488-MEK5 binding to MEKK3; actives lie on both sides; 0 = blocked by unlabeled MEK5, 100 = vehicle; Q99759;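 active = binding response more than 3 SD above or below the average of its plate-row segment, actives on both sides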;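 note: Alexa488 bead fluorescence after subtracting the streptavidin-only scavenger bead signal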
MEKK2wt confirm: raises or lowers MEK5 binding to wildtype human MEKK2, retest; 2.4% of 5,900 active; shares compounds with MEKK3 PB1 HTS; AID 1892; binding response (% of control), % at 10 µM; bead flow cytometry, Alexa488-MEK5 binding to MEKK2 WT; actives lie on both sides; in the data active = binding response below about 16% or above about 210%; inactive = in between
MEKK2mut confirm: signal of MEK5 binding to mutant human MEKK2, retest; shares compounds with MEKK3 PB1 HTS; bead flow cytometry, Alexa488-MEK5 binding to MEKK2 mutant; percent response, % at 10 µM; 2% of 5,900 active; in the data active = percent response mostly above about 71%, no sharp cut-off; inactive = mostly below about 38%;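 note: higher means compound restores mutant binding toward wildtype level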
MEKK3 confirm: MEKK3-MEK5 PB1 inhibition, single concentration confirmation | 1.8% of 5,900 active | AID 1894 | bead flow cytometry, Alexa488-MEK5 binding to MEKK3; hits give low values | shares compounds with MEKK3 PB1 HTS | binding response (% of control), % at 10 µM;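 active = binding response below 72% of control, or above a set upper limit, though filed actives all read lower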;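 note: lower values mean stronger disruption of MEK5 binding to MEKK3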
CHT block conf: confirmation of human choline transporter CHT inhibitors; 70% of 2,400 active; CHT activity remaining % of control (hits give low values), % at 10 µM; CHT-expressing cells, choline membrane potential dye; LV-to-AA substituted CHT, HEK293 cells; shares compounds with CHT block;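 active = choline transporter activity left, mean of duplicates at 10 µM, below buffer-only control mean minus 3 SD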;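 note: depolarization triggered by choline at its EC90 following an EC20 pre-addition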
HEK293 MPD ctr: CHT inhibitor counter-screen hit in parental HEK293 cells. membrane potential dye, choline response; active = decrease or increase beyond buffer ±3SD. shares compounds with CHT block. 4% of 2,400 active. membrane potential ratio readout (active if shifted either direction beyond buffer ±3SD; no single direction) at 10 µM. AID 493222;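 note: parental cells lack the transporter so any hit is non-specific; ratio is peak minus trough fluorescence over baseline after EC90 choline challenge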
CHT activ conf: human CHT activation, confirmatory screen; shares compounds with CHT PAM; activation, % at 10 µM; 91% of 2,500 active; CHT-expressing cells, membrane potential dye fluorescence (FDSS); % of choline EC20–EC90 response window; HEK293 expressing CHT LV-AA mutant; choline added at its EC20; AID 504833;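 active = primary screen active, with duplicate mean activation above negative control mean plus 3 SD, cut at about 11% in these data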
HEK293 MP dye: activity in parental HEK293 cells lacking CHT | shares compounds with CHT PAM | membrane potential dye fluorescence (FDSS); measured after EC20 choline addition | ratio readout change at 10 µM, hits read low | 62% of 2,500 active | AID 623908;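 active = duplicate-averaged ratio beyond 3 SD from buffer wells, up or down, though filed actives are nearly all decreases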
A number is an active result; 0 = inactive; - = not tested or not shown; [ ] = dose if it differs, or a comment.

SMILES | SUMO Mot1 rescue | CHT PAM | MEKK2 mut-MEK5 | MEKK2wt PB1 HTS | CHT block | MEKK3 PB1 HTS | MEKK2wt confirm | MEKK2mut confirm | MEKK3 confirm | CHT block conf | HEK293 MPD ctr | others
CC(C)CN1CCNC(=O)C1CC(=O)NCCc1ccc(C(F)(F)F)cc1 (stereo not drawn) | 0 | 0 | 0 | 160 | -4.9 | 0 | 0 | 0 | 0 | 0 | 0
CC(=O)Nc1ccc(NC(=O)C(C)OC(=O)CSCc2cccc(Cl)c2)cc1 (stereo not drawn) | 0 | 0 | - | - | 0 | - | - | - | - | - | -
CC(=O)c1cccc(NC(=O)C(C)OC(=O)c2ccc(Br)o2)c1 (stereo not drawn) | 0 | - | - | - | - | - | - | - | - | - | -
CCCc1nnc(NC(=O)CCC(=O)Nc2ccc(Br)cc2)s1 | 0 | 0 | 0 | 0 | 0 | 0 | - | - | - | - | -
O=C(CSc1ccc(-c2nc3ccccc3[nH]2)cn1)Nc1ccc(S(=O)(=O)NC2CC2)cc1 | 0 | 0 | 0 | 0 | -5.7 | 165 | 0 | 0 | 0 | 0 | 0
CCCc1cc2c(=O)c(-c3ccccn3)c(C)oc2cc1O | 0 | 0 | 0 | 0 | -12 | 75[inhibitor] | 0 | 0 | 0 | 9.4% | 0
COc1ccc(CCOC(=O)c2ccc(N)c([N+](=O)[O-])c2)cc1 | 0 | 0 | 0 | 0 | 0 | 0 | - | - | - | - | -
COc1ccc(C(CCN2CCCC2)c2c(OC)cc(OC)c3c(-c4ccccc4)cc(=O)oc23)cc1 (stereo not drawn) | 0 | 0 | 0 | 152 | -5.2 | 0 | 0 | 0 | 0 | 51% | 0
CSc1ccc(CNCCCSc2ncccn2)cc1 | 0 | 0 | 25 | 147 | -5.6 | 0 | 0 | 0 | 0 | 0 | 0
COc1cc(OC)c2c(-c3ccccc3)cc(=O)oc2c1C(CCN1CCCC(C)C1)c1ccc(N(C)C)cc1 (stereo not drawn) | 0 | 0 | 41 | 222 | -6 | 0 | 0 | 0 | 0 | 54% | 0
Cc1ccc(C(=O)N(C)Cc2ccc(N3CCOCC3)cc2)cc1S(=O)(=O)NCc1ccccc1 | 0 | - | - | - | - | - | - | - | - | - | -
Cc1ccc(C(=O)N/C(=C\C=C\c2ccccc2)C(=O)NCc2ccco2)cc1 | 0 | 0 | 0 | 0 | -6.6 | 146 | 0 | 0 | 0 | 54% | 0
COc1ccc(C2CC(=O)Oc3c(C(CCN4CCCCC4)c4ccc(N(C)C)cc4)c(OC)cc(OC)c32)cc1 (stereo not drawn) | 0 | 0 | 0 | 156 | -5.9 | 0 | 0 | 0 | 0 | 47% | 0
COc1cc(/C=C(\C#N)C(=O)NCC2CCCO2)ccc1O (stereo not drawn) | 0 | 0 | 0 | 0 | 0 | 0 | - | - | - | - | -
Cc1cc(N2CCC(N(C)C3CCCC3)CC2)nc2cc(O)ccc12 | 0 | 12 | 24 | 142 | 0 | 0 | 0 | 0 | 0 | - | - | CHT activ conf=31;HEK293 MP dye=-73
c1nc(NCCN2CCOCC2)c2sc3nc(N4CCOCC4)c4c(c3c2n1)CCC4 | 0 | 0 | 0 | 0 | 0 | 0 | - | - | - | - | -
COc1ccc(C[C@H]2CN3C(=NC[C@@H]3C)N2CCNC(=O)CCC2CCCCC2)cc1 | 0 | 0 | 0 | 0 | 0 | 0 | - | - | - | - | - | CHT activ conf=0;HEK293 MP dye=0
CC1O[C@@H](O[C@H](C)CC[C@@H](C)O[C@H]2OC(C)[C@@H](O)C[C@H]2O)C(O)C[C@H]1O (stereo partly drawn) | 0 | 0 | - | - | 0 | - | - | - | - | - | -
COc1ccc(S(=O)(=O)NC(C)C(=O)Nc2ccc3c(c2)OCO3)cc1OC (stereo not drawn) | 0 | 0 | 0 | 0 | 0 | 0 | - | - | - | - | -
O=c1cc(CSc2ccccc2)nc(-c2ccncc2)[nH]1 | 0 | 0 | 0 | 0 | -6.5 | 46[inhibitor] | 0 | 0 | 0 | 0 | 0
CN1/C(=C\C=Nc2cc(S(=O)(=O)N3CCOCC3)ccc2N2CCOCC2)C(C)(C)c2ccccc21 | 0 | 0 | 0 | 0 | 0 | 137 | 0 | 0 | 0 | 21% | 0
CC12CCC(C(=O)NNc3ccc([N+](=O)[O-])cc3)(OC1=O)C2(C)C (stereo not drawn) | 0 | 0 | 0 | 0 | -10 | 132 | 0 | 0 | 0 | 0 | 0
O=C(Nc1cccc(CNCCc2c[nH]c3ccccc23)c1)c1ccccc1Cl | 0 | 0 | 32 | 150 | -6.3 | 0 | 0 | 0 | 0 | 31% | 0
COc1ccc(C(CCN2CCCC(C)C2)c2c(OC)cc(OC)c3c(-c4ccccc4)cc(=O)oc23)cc1 (stereo not drawn) | 0 | 0 | 41 | 207 | -5.7 | 0 | 0 | 0 | 0 | 50% | 0
Cc1cccc(C)c1NC(=O)C(C)Sc1n[nH]c(-c2ccncc2)n1 (stereo not drawn) | 0 | 0 | 0 | 0 | 0 | 0 | - | - | - | - | -
CCCC1=[N+](CC)CCn2c(C)ccc21 | 0 | 0 | 0 | 0 | 0 | 0 | - | - | - | - | -
Fc1ccccc1-c1csc(=Nc2cccnc2)n1CCCn1ccnc1 | 0 | 0 | 0 | 0 | -6.8 | 137 | 0 | 0 | 0 | 48% | 0
CC(NCc1cc(Br)ccc1OCC(=O)NCc1ccccc1)c1ccccc1 (stereo not drawn) | - | 0 | 0 | 0 | 0 | 0 | - | - | - | - | - | CHT activ conf=0;HEK293 MP dye=0
Cn1c(=O)[nH]c(=O)c2c1nc(N1CCNCC1)n2Cc1cccc2ccccc12 | 0 | 0 | 0 | 0 | 0 | 0 | - | - | - | - | -
